High-throughput results deposited in PubChem by Broad Institute.
Only a sample is shown.
aSyn UTR act: Activators via SNCA 5'UTR binding, MLPCN; alpha-synuclein 5'UTR reporter, activators screen; activity score, % (tested at 7.5 µM), hits read low; 300,000 compounds, 7.1% hits; in the data active = activity score below about -60%
Each line names hits and unclear results; the compound was inactive in the other large screens.

Nc1ccc2nn(-c3ccc(F)cc3)nc2c1	aSyn UTR act -108
Cc1ccc(N=c2c([N+](=O)[O-])nn(-c3ccccc3)n2O)c(C)c1	aSyn UTR act -194.8
CCCC(=O)NC(c1ccccc1Cl)c1ccc2cccnc2c1O (stereo unspecified)	none
Cc1nc(Nc2cnc(/C=C/c3cc(C(=O)Nc4cccc(C(F)(F)F)c4)ccc3C)cn2)cc(N2CCNCC2)n1	none
COc1cc(/C=C2\C(=O)N(CCC#N)N=C2C)ccc1OCC(=O)Nc1ccccc1	aSyn UTR act -164
Cc1cccc(/C=C2\CCC(=C3SCCCS3)C2=O)c1	none
CCc1ccc(C2CC(c3ccco3)=NN2S(C)(=O)=O)cc1 (stereo unspecified)	aSyn UTR act -89
CC(C)(C)c1nnc(NC(=S)Nc2ccccc2)s1	aSyn UTR act -167
CCN(CC)CCCNC(=O)c1sc2nc(-c3ccc(F)cc3)cn2c1C	aSyn UTR act -108.0
Cc1ccc(C2Nc3ccccc3-c3nc4ccccc4n32)o1 (stereo unspecified)	aSyn UTR act -104.3
COc1ccc2nc(NC(=O)C3CCCO3)sc2c1 (stereo unspecified)	aSyn UTR act -87
Cc1ccc(NC(=O)CC(=O)c2ccccc2)cc1C	aSyn UTR act -117
O=C(Nc1ccc(Cl)cc1)c1cccs1	aSyn UTR act -146.4
COc1ccc(CC(=O)n2nc(-c3ccc(Cl)cc3)nc2NCc2ccco2)cc1	aSyn UTR act -105.2
Cc1cc(N2CCOCC2)nc2ccc(Cl)cc12	aSyn UTR act -111
COc1ccc2nc(N3CCCC(C(=O)NCCc4ccc(OC)c(OC)c4)C3)sc2c1 (stereo unspecified)	aSyn UTR act -86.8
O=C(c1nc2ccccc2s1)N1CCSCC1	aSyn UTR act -92
Cc1cc([N+](=O)[O-])ccc1NC(=O)c1cc2ccccc2o1	aSyn UTR act -115
Cc1cc(C(=O)Nc2ccc3[nH]ccc3c2)no1	aSyn UTR act -152
Cc1ccc2[nH]c(C(=O)Nc3ccc(F)cc3)cc2c1	aSyn UTR act -142
COc1ccccc1Nc1nc(-c2cccc([N+](=O)[O-])c2)cs1	aSyn UTR act -77
O=C(Nc1ccc(N2CCOCC2)cc1)c1cnccn1	none
C=CCNC(=S)N/N=C(\C)c1ccccn1	none
COc1cc(NC(=O)n2ncc3cc(Cl)ccc32)cc(OC)c1	aSyn UTR act -186
CNC(=S)N/N=C/c1ccc2c(c1)OCCO2	aSyn UTR act -73
Cn1nc(C(=O)Nc2nc3ccccc3[nH]2)c2ccccc2c1=O	aSyn UTR act -144
Cc1ccc(/C=C2\SC(=S)N(CCCC(=O)Nc3ccccc3C(=O)O)C2=O)cc1	none
Cc1ccc(-c2nn3c(C)nnc3s2)cc1N	aSyn UTR act -79.4
Cc1ccccc1C(=O)Nc1nnc(S(=O)(=O)N(C)Cc2ccco2)s1	aSyn UTR act -71.5
CC(C)(C)c1ccc(OCc2nc(-c3ccccn3)no2)c(Br)c1	aSyn UTR act -190
CCC(=O)Nc1ccc(/C=C(\C(C)=O)C(=O)c2ccccc2)cc1	aSyn UTR act -77
O=C(CSc1ccc(-c2ccccc2)nn1)N1CCCCC1	aSyn UTR act -155
COc1ccc2c(c1)CC/C(=C\c1ccc(C)o1)C2=O	aSyn UTR act -170
Cc1cccc(NCc2cccc3ccccc23)n1	aSyn UTR act -67
N/C(=N\OC(=O)COc1ccccc1)c1ccc(Cl)cc1	aSyn UTR act -67.1
CCN(CC)c1ccc(/C=N/NC(=O)OC(C)(C)C)cc1	aSyn UTR act -153.3
Cc1cccc(NC(=O)c2ccc(N3CCOCC3)c([N+](=O)[O-])c2)n1	aSyn UTR act -115
CSc1ccc(-c2nnn(Cc3ccc(C)cc3)n2)cc1	aSyn UTR act -168
Cc1ccc(/C=C2\SC(=S)N(CCCC(=O)Nc3cccnc3)C2=O)cc1	none
CN(C)C(=O)c1cc(-c2ccccc2)no1	aSyn UTR act -80
COc1cc(/C=C/c2nc3ccccc3c(=O)[nH]2)cc(OC)c1OC	aSyn UTR act -84
Cc1c(OCC(=O)Nc2cccnc2)ccc2c3c(c(=O)oc12)CCC3	none
COc1ccc(CNC(=O)CSCc2ccccc2Cl)cc1	aSyn UTR act -61.7
COc1ccc(C2=NN(CN3C(=O)C(=O)c4ccccc43)C(c3ccc(C)cc3)C2)cc1 (stereo unspecified)	aSyn UTR act -115.9
Cc1nnsc1S(=O)c1ccc(Br)cc1 (stereo unspecified)	aSyn UTR act -148.3
COc1ccc(C2C(C(=O)c3cccs3)=C(O)C(=O)N2c2nncs2)cc1 (stereo unspecified)	aSyn UTR act -108
FC(F)(F)c1cc(Cl)c2nc(-c3ccccc3)cn2c1	aSyn UTR act -80
Cc1cc(C)nc(SCc2csc(-c3ccccc3)n2)n1	aSyn UTR act -91
CN=C(Nc1ccc(Cl)cc1)c1ccc(C(F)(F)F)cc1	aSyn UTR act -91.7
CC(=Nc1cc(C(=O)c2ccccc2)ccc1N)C1=C(O)CC(C)(C)CC1=O	aSyn UTR act -76
Fc1ccc(-n2nnc(-c3cccnc3)n2)cc1	aSyn UTR act -89
O=C(N=Nc1c(O)[nH]c2ccccc12)c1cccs1	aSyn UTR act -74
Fc1cccc2sc(Nc3nc4cc5c(cc4s3)OCO5)nc12	aSyn UTR act -222
O=C(NCCc1ccccc1)c1cccs1	aSyn UTR act -93.9
O=C(Nc1ccc(Cl)cc1Cl)c1ccc(Br)o1	aSyn UTR act -123.6
O=C1c2ccccc2NC(c2ccco2)N1/N=C/c1ccco1 (stereo unspecified)	aSyn UTR act -92
CCOc1ccc(C(=O)COC(=O)c2c(-c3ccccc3)noc2C)cc1	aSyn UTR act -62.7
Cc1cccc(Oc2nc(-c3ccccn3)nc3ccccc23)c1	aSyn UTR act -111
O=C(NCCC1=CCCCC1)c1cnccn1	aSyn UTR act -114
O=c1cc(COc2ccc(Cl)c(Cl)c2)nc2sccn12	aSyn UTR act -83
O=C(NCCc1ccccc1)c1ccc(Cl)nc1	aSyn UTR act -169
Nc1c(C(=O)Nc2ccc3c(c2)OCCO3)nnn1Cc1cccc(Cl)c1	aSyn UTR act -152.9
COc1ccccc1/C=N\Nc1ccccc1[N+](=O)[O-]	aSyn UTR act -91.5
CCCCNC(=O)Nc1nc2ccc(CC)cc2s1	aSyn UTR act -124
COc1ccc(C(=O)c2oc3ccc(OC)cc3c2N)cc1	aSyn UTR act -167
Cc1ccnc(NC(=S)NC(=O)c2cncc(Br)c2)c1	aSyn UTR act -81
CCCc1ccc(-c2cc(NC(=O)CSc3n[nH]c(N)n3)n(-c3ccccc3)n2)cc1	aSyn UTR act -141.4
Cc1cc(NC(=O)c2cccc(Br)c2)n[nH]1	aSyn UTR act -141
c1ccc2c(CCNc3ncnc4nc[nH]c34)c[nH]c2c1	aSyn UTR act -73
CCOC(=O)c1ccc(NCCOC)c([N+](=O)[O-])c1	aSyn UTR act -91
COc1cc(/C=N/N=C(\N)c2nonc2N)ccc1O	aSyn UTR act -78
CCCCCc1nnc(NC(=O)C2=COCCO2)s1	aSyn UTR act -110.5
CCc1nc(N)nc(N)c1-c1ccc(Cl)cc1	none
O=C1/C(=C/c2ccc(N3CCOCC3)o2)SC(=Nc2ccccc2)N1CCc1c[nH]c2ccccc12	aSyn UTR act -120.8
CCc1ccc2c(c1)C(c1ccc([N+](=O)[O-])cc1)=NNC(c1ccc(F)cc1)=N2	aSyn UTR act -79.0
Cc1ccc2cc3cc(C(=O)NC4CCCCC4)oc3nc2c1	aSyn UTR act -153
O=C(NNc1nc2cc3c(cc2s1)OCCO3)c1ccccc1	aSyn UTR act -141
COc1cc(NC(=O)COc2ccccc2Cl)ccc1NC(=O)c1cccs1	aSyn UTR act -113
COc1cccc(-c2cc(C(=O)NCc3cccs3)no2)c1	aSyn UTR act -156
Cc1ccc(N=c2sc(C)c(C)n2C)cc1	aSyn UTR act -178
